Experiments:
Assay in all cases: PBM binding z-score (relative to random genomic background probes); higher = stronger binding; sequences stand for … in GC…GCGATTGACAGCGTAGAATGAAGG
[1] = system: FXR:RXRa (NR concentration 270 nM, RXRa partner concentration 90 nM)
Procedure, shortened: (§1)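 Binding z-scores were set against random background probes. The data came from custom Agilent 4×180K protein-binding microarrays carrying double-stranded probes with 34-nt variable regions, incubated 1 h with ligand-free nuclear receptor dimers. Partner-specific antibodies detected binding, and scanned fluorescence was regression-normalized.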

[2] = system: LXRa:RXRa (NR concentration 270 nM, RXRa partner concentration 90 nM)
Procedure, shortened: as §1

[3] = system: LXRa homodimer (NR concentration 270 nM)
Procedure, shortened: as §1

[4] = system: LXRb:RXRa (NR concentration 270 nM, RXRa partner concentration 90 nM)
Procedure, shortened: as §1

[5] = system: LXRb homodimer (NR concentration 270 nM)
Procedure, shortened: as §1

[6] = system: PPARa:RXRa (NR concentration 270 nM, RXRa partner concentration 90 nM)
Procedure, shortened: as §1

[7] = system: PPARg:RXRa (NR concentration 180 nM, RXRa partner concentration 90 nM)
Procedure, shortened: as §1

[8] = system: PPARg:RXRa 270nM:90nM, anti-RXR (NR concentration 270 nM, RXRa partner concentration 90 nM)
Procedure, shortened: as §1

[9] = system: PPARg:RXRa 30nM:10nM, anti-RXR (NR concentration 30 nM, RXRa partner concentration 10 nM)
Procedure, shortened: as §1

[10] = system: PPARg:RXRa 90nM:30nM, anti-RXR (NR concentration 90 nM, RXRa partner concentration 30 nM)
Procedure, shortened: as §1

[11] = system: PPARg:RXRa DBDmut IVT, anti-RXR (DBD mutation: RXRa K156A/R161A, NR concentration 270 nM, RXRa partner concentration 90 nM)
Procedure, shortened: as §1

[12] = system: PPARg:RXRa IVT, anti-PPARg (NR concentration 270 nM, RXRa partner concentration 90 nM)
Procedure, shortened: as §1

[13] = system: PPARg DBDmut:RXRa IVT, anti-PPARg (DBD mutation: PPARg1 K132A/R137A, NR concentration 270 nM, RXRa partner concentration 90 nM)
Procedure, shortened: as §1

[14] = system: PPARg DBDmut IVT, anti-PPARg (DBD mutation: PPARg1 K132A/R137A, NR concentration 270 nM)
Procedure, shortened: as §1

[15] = system: PPARg homodimer (NR concentration 180 nM)
Procedure, shortened: as §1

[16] = system: PXR:RXRa (NR concentration 270 nM, RXRa partner concentration 90 nM)
Procedure, shortened: as §1

[17] = system: PXR homodimer (NR concentration 270 nM)
Procedure, shortened: as §1

[18] = system: RARa:RXR (NR concentration 270 nM, RXRa partner concentration 90 nM)
Procedure, shortened: as §1

[19] = system: RARa homodimer (NR concentration 270 nM)
Procedure, shortened: as §1

[20] = system: RARb:RXRa (NR concentration 270 nM, RXRa partner concentration 90 nM)
Procedure, shortened: as §1

Sequence	PBM binding z-score [1]	PBM binding z-score [2]	PBM binding z-score [3]	PBM binding z-score [4]	PBM binding z-score [5]	PBM binding z-score [6]	PBM binding z-score [7]	PBM binding z-score [8]	PBM binding z-score [9]	PBM binding z-score [10]	PBM binding z-score [11]	PBM binding z-score [12]	PBM binding z-score [13]	PBM binding z-score [14]	PBM binding z-score [15]	PBM binding z-score [16]	PBM binding z-score [17]	PBM binding z-score [18]	PBM binding z-score [19]	PBM binding z-score [20]
GCTTTCGGGTCAAAGGTTATAGCATGAATAGAAT	7.21	5.74	0.496	5.58	0.746	6.76	11.3	9.26	8.67	10	3.82	5.81	1.23	1.1	1.81	5.89	0.475	8.07	1.08	4.59
GCGACTGGGGCATCAGCATGTTACCATAACTTAA	-0.56	-0.551	-0.462	0.363	-0.493	0.258	0.836	0.643	-0.13	-0.0118	3.55	2.94	-0.0811	-0.739	-0.0822	-0.238	-0.758	-0.253	-0.423	0.376
CGTCCAAGGTCAAAGGTCAGTGACGAGATGACGG	8.29	6.97	3.55	6.4	2.01	7.03	10.8	9.11	8.03	9.31	4.07	5.8	1.24	0.0683	6.48	7.17	2.08	8.72	2.59	5.86
AGAATGAGGTTAATAAGATCAGGGAATTGCGGTC	1.38	1.15	0.213	1.24	0.00596	2.74	1.75	2.22	0.516	1.58	3.37	2.89	0.759	0.384	1.23	1.06	0.151	1.48	0.329	1.58
AGAATGAGGTTATGCGTAGATCAGGGAAGAAAGT	1.66	1.51	-0.231	1.31	-0.169	3.1	1.44	2	0.664	1.12	2.31	2.01	0.845	0.71	0.621	0.966	0.308	1.32	0.403	1.57
CTAACGAGGGCATGAGTTGATAGCAAATGCCGAT	0.543	0.409	-0.604	0.119	-0.182	1.54	1.71	2.02	0.704	1.51	3.84	2.56	0.128	0.129	0.262	0.639	0.123	0.588	0.359	2.01
CTCGAAAGATCGGTTGAGGTGAGTATACGGATAA	0.238	-0.622	-0.531	-0.146	-0.43	0.0167	-0.0366	-0.226	-0.244	-0.262	-0.303	0.165	0.37	0.142	-0.353	-0.0362	-0.0981	0.657	-0.222	0.00694

— the supplement of paper PMC6555819
